# A selection: hits, their analogues and other compounds. The true share with any hit is near 1.8%.
# PAD4 inh: human PAD4 inhibitors, primary screen, biochemical, fluorescence polarization, 1536-well format; recombinant PAD4, RCA probe fluorescence polarization; Protein-arginine deiminase type-4 (Homo sapiens), Q9UM07; inhibition, % at 6.36 µM; 330,000 tested, 0.41% active; AID 485272, 2010;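 active = percent inhibition above a cutoff equal to the mean of all tested compounds plus 3 SD, cut at about 15% in these data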;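 also: 0% = PAD4 with RCA probe and DMSO and 100% = probe without PAD4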
# LYPLA2 inh: LYPLA2 inhibitors, primary screen, counter-screen for PME1 inhibitor project, biochemical, fluorescence polarization, FP-Rh probe ABPP; recombinant LYPLA2; AID 2177, 2009; 320,000 tested, 0.38% active; inhibition, % at 5.9 µM; Acyl-protein thioesterase 2 (Homo sapiens), O95372;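 active = inhibition above the screen-wide mean plus 3 SD, limit set per campaign, cut at about 26% in these data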;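 also: 0% = LYPLA2 with DMSO and 100% = wells lacking LYPLA2 enzyme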
# PME-1 inh: PME-1 inhibitors via competitive probe labeling, primary screen, biochemical, fluorescence polarization, FP-Rh probe, HTS. Protein phosphatase methylesterase 1 (Homo sapiens), Q9Y570. recombinant PME-1. inhibition, % at 5.9 µM. 320,000 tested, 0.53% active;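 active = inhibition above the campaign mean of all compounds plus 3 SD, cut at about 26% in these data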;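 also: competitive labeling of PME-1 active site by serine hydrolase directed probe; 0% = PME-1 with DMSO and 100% = wells lacking PME-1 enzyme; inhibitors block probe labeling so polarization falls and inhibition rises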
# GSTO1 counter: inhibitors of recombinant GSTO1, primary screen, counter-screen for RBBP9 inhibitor project, biochemical, fluorescence polarization; Glutathione S-transferase omega-1 (Homo sapiens), P78417; activity-based probe fluorescence polarization; inhibition, % at 5.96 µM; 300,000 tested, 1.1% active;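 active = inhibition above the campaign mean inhibition plus 3 SD, cut at about 35% in these data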;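 also: 0% = GSTO1-1 with DMSO and 100% = wells lacking GSTO1-1 enzyme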
# Target sequence (P78417 whole entry, looked up): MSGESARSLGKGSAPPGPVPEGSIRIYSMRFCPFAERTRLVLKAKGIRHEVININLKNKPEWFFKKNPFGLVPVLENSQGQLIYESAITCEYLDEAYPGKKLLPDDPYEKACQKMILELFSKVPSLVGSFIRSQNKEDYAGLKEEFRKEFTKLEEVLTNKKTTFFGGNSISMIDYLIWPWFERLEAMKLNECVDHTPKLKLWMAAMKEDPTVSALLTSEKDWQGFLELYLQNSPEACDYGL
# Fam108B inh: mouse Fam108B serine hydrolase inhibitors, primary screen, counter-screen for RBBP9 inhibitor project, biochemical, fluorescence polarization; recombinant Fam108B, FP-Rh probe fluorescence polarization; inhibition, % at 9.51 µM; 300,000 tested, 0.33% active; AID 1947, 2009;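 active = inhibition above the screen mean inhibition plus 3 SD, computed separately per campaign, cut at about 18% in these data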;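 also: inhibitors lower polarization as less probe binds the enzyme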
# LYPLA1 counter: LYPLA1 inhibitors, primary screen, counter-screen for PME1 inhibitor project, biochemical, fluorescence polarization, FP-Rh probe ABPP | Acyl-protein thioesterase 1 (Homo sapiens), O75608 | 320,000 tested, 0.16% active | recombinant LYPLA1 | inhibition, % at 5.9 µM;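 active = inhibition above the mean of all tested compounds plus 3 SD, set per campaign, cut at about 14% in these data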;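 also: inhibitors block serine hydrolase probe labeling of LYPLA1 so polarization falls; 0% = enzyme with DMSO and 100% = wells lacking LYPLA1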
# Target sequence (O75608 whole entry, looked up): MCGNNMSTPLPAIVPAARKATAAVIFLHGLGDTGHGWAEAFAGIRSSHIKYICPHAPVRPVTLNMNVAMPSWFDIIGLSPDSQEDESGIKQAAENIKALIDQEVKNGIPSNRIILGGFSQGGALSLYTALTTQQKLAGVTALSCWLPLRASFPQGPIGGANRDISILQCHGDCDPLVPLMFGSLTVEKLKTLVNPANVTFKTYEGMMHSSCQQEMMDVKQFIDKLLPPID
# LYPLA2 confirm: LYPLA2 inhibitors, retest, confirmation, counter-screen for PME1 inhibitor project, biochemical, fluorescence polarization, FP-Rh probe ABPP; shares compounds with LYPLA2 inh; recombinant LYPLA2; inhibition, % at 5.9 µM; 1,100 tested, 72% active; AID 2232, 2010;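 active = mean inhibition across replicates above the hit cutoff set in the primary screen, cut at about 26% in these data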;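 also: blocked labeling of the enzyme by serine hydrolase FP-Rh probe lowers polarization; 0% = enzyme with DMSO and 100% = wells lacking LYPLA2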
# LYPLA2 gel ABPP: LYPLA2 inhibitors in proteome, late-stage follow-up, gel-based competitive ABPP, fluorescence, assay provider; shares compounds with LYPLA2 inh; rhLYPLA2 in mouse brain proteome, gel ABPP FP-Rh; inhibition, % at 20 µM; 150 tested, 30% active; AID 652029, 2013;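 active = inhibition of LYPLA2 enzyme probe labeling above about 50%, limit read from the data; inactive = inhibition below that limit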;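 also: loss of FP-Rh probe labeling of the LYPLA2 gel band measured as band density; 0% = DMSO only control band and 100% = blank gel background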
# * = called active by the depositor; · = no result shown.
SMILES,PAD4 inh,LYPLA2 inh,PME-1 inh,GSTO1 counter,Fam108B inh,LYPLA1 counter,LYPLA2 confirm,others
COc1ccccc1C(=O)COC(=O)c1ccc(-n2cnnn2)cc1,7,32*,2,9,1,8,24,
O=C(c1cc(-c2ccc(F)cc2)no1)N1CCN(Cc2ccc3c(c2)OCO3)CC1,2,33*,0,5,1,1,35*,
Cc1ccc(C(=O)c2c3ccccc3[n+]([O-])n2CCC(=O)O)cc1,-1,-7,6,-2,1,-1,·,
Cc1cccc(S(=O)(=O)N2CCn3cccc3C2C)c1 (stereo not drawn),6,1,0,·,·,3,·,
O=C(COC(=O)C1C2CC3OC(=O)C1C3C2)Nc1cccc(Cl)c1 (stereo not drawn),0,4,4,0,-4,-1,·,
Cc1nc([N+](=O)[O-])c(Br)n1CC(=O)c1ccc2ccccc2c1,-3,31*,1,-17,-4,1,30*,
Cc1ccc(-c2noc(CCC(=O)N3CCN(c4cccc(C(F)(F)F)c4)CC3)n2)cc1,-2,42*,-4,-6,3,0,38*,
CCOc1ccc(Cc2nnc(SCC(=O)c3ccc(OC)cc3)o2)cc1,0,8,6,25,2,2,·,
COc1ccc(N2CCN(C(=O)COC(=O)CCOc3ccc(C)cc3)CC2)cc1,-2,1,5,-2,-1,0,·,
CC(C)c1ccc(NC(=O)c2ccc3c(c2)C(=O)N(Cc2cccnc2)C3=O)cc1,-2,51*,8,-1,-4,-1,53*,LYPLA2 gel ABPP=26
COc1ccc(N2CCN(C(=O)c3ccc(Br)cc3)CC2)c([N+](=O)[O-])c1,-3,48*,3,6,-1,3,56*,LYPLA2 gel ABPP=20
COc1ccccc1-c1nnc(C2CCN(S(=O)(=O)c3ccc([N+](=O)[O-])cc3)CC2)o1,0,75*,2,3,2,2,72*,LYPLA2 gel ABPP=58*
O=C(O)c1ccc(NC(=S)NC(=O)c2cccnc2)cc1,0,-4,-2,-1,1,-4,·,
COc1cc(/C=N/NC(=O)c2cc(-c3ccco3)nc3ccccc23)cc(OC)c1O,1,-8,0,21,10,-7,·,
NC(=O)COC(=O)c1ccc(-c2ccc(O)cc2)cc1,-4,6,-1,-1,2,-2,·,
COc1ccccc1NC(=O)CSc1nc2nccnc2c(=O)n1Cc1cccs1,5,27*,11,11,4,-3,-4,
Cc1ccc(SCC(=O)OCC(=O)NCCc2ccccc2)cc1C,4,4,0,·,·,4,·,
FC(F)(F)c1cc(-c2cccs2)nc2ncnn12,-3,1,-6,2,-5,-1,·,
O=[N+]([O-])c1ccc(Sc2ccccc2Cl)nc1,-1,45*,-1,6,3,4,48*,
Cc1ncc([N+](=O)[O-])n1CC(=O)Nc1ccc(Br)cc1,3,46*,5,4,-1,3,38*,
COc1ccc(/C=N/Nc2nc(N)cc(Cl)n2)cc1OC,-2,2,3,-2,2,4,·,
Cc1ncc([N+](=O)[O-])n1CC(=O)Nc1cc(Cl)ccc1Cl,0,5,-1,-8,1,-2,·,
CN(C)c1ccc(-c2noc(C3CCN(S(=O)(=O)c4ccc(C(=O)O)cc4)CC3)n2)cc1,-1,30*,0,2,-2,5,29*,
Nn1c(SCC(=O)Nc2cccnc2Cl)nnc1-c1ccccc1,-1,1,-6,·,·,-1,·,

# Bioassay records from PubChem BioAssay.
